Screening data from PubChem BioAssay.
PostGolgi yeast = growth inhibition of a yeast mutant, post-Golgi transport screen. actives 0.9% (n = 98,000). inhibition, % at 10 µM. AID 739. post-Golgi transport phenotypic cell assay;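 further: yeast cells grown in 1536-well plates; yeast grown about 18 h at 30C before absorbance read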
CYP2C9 inh = human CYP2C9 inhibition; P11712; CYP2C9 Supersomes, luciferin-H conversion, luminescence; inhibition, % at 5 µM; actives 20% (n = 96,000);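 active means blocking of liver enzyme CYP2C9 beyond about 50% at 5 µM, limit read from the data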
Target sequence (P11712 whole entry, looked up): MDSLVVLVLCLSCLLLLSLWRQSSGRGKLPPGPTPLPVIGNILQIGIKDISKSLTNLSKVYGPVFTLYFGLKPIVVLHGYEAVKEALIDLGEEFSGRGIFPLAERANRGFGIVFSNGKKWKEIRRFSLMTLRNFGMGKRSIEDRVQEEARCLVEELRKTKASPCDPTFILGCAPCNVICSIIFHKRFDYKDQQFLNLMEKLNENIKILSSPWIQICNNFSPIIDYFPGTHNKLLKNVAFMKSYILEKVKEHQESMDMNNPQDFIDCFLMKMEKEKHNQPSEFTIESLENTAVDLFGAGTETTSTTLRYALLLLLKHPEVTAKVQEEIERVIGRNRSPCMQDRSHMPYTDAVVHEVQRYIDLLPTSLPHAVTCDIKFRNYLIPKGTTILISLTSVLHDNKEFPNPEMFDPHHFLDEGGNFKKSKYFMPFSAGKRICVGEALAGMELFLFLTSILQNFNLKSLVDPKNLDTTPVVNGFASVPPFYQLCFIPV
CYP2C19 act = activators of human cytochrome P450 2C19; P33261; recombinant CYP2C19, luciferin-H EGE luminescence; hits give high values; 0 = fully inhibited enzyme, 1 = untreated enzyme; activation factor at 5 µM; AID 1025; 96,000 tested, under 10 active;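 active means activation factor of at least 2 at 5 µM in the primary screen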
CYP2C19 inh = human CYP2C19 inhibition | P33261 | CYP2C19 Supersomes, luciferin-H EGE luminescence, 30 min | inhibition, % at 5 µM | actives 21% (n = 96,000) | AID 778;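 active means CYP2C19 inhibition above a set limit at 5 µM in the primary screen, cut at about 50% in these data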
CYP2C9 act = activators of human CYP2C9 | P11712 | recombinant CYP2C9, luciferin-H conversion, luminescence; hits give high values; factor 1 = untreated enzyme, 0 = blocked | activation factor at 5 µM | actives 1.4% (n = 96,000) | AID 1024;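 active means activation factor of 2 or more for CYP2C9 at a 5 µM dose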
PostGolgi ctrl = growth of the yeast control strain, post-Golgi counter-screen | efflux-deficient yeast background strain, growth absorbance A615, 16 h | inhibition, % at 10 µM | actives 5% (n = 98,000) | AID 738
Numbers stand for hits; i = inactive; nt = no result given. Compounds with a hit are over-represented: about 32% of the library has one in this group of screens. Unless noted, no stated cut-off is given here; in the data, active means inhibition above about 30%; inactive means the rest.

SMILES	PostGolgi yeast	CYP2C9 inh	CYP2C19 act	CYP2C19 inh	CYP2C9 act	PostGolgi ctrl
Cc1ccc(-n2c(SCC(=O)NCc3ccco3)nc3nc4c(cc3c2=O)COC(C)(C)C4)cc1	i	i	i	i	i	i
COc1ccc(S(=O)(=O)N2CCC(O)(c3ccc4c(c3)OCO4)CC2)cc1	i	i	i	i	i	i
CC(=O)c1ccccc1NC(=O)CSc1nnc2ccccn12	i	i	i	i	i	i
O=C(Nc1ccccc1)N1CCC(n2c(=O)[nH]c3ccccc32)CC1	i	72.0	i	i	i	i
CCC1CCC(NC2CCCCNC2=O)CC1 (stereo not given)	i	i	i	i	i	i
CCOc1ccccc1OCCn1nnc2ccccc21	i	i	i	83	i	i
N#CC1=C(SCC(=O)NCc2ccccc2)NC(=O)CC1c1ccco1 (stereo not given)	i	87.6	i	67.0	i	i
CCCCn1nnnc1SCC(=O)Nc1ccc2c(c1)OCO2	i	70	i	i	i	i
O=C(CSc1n[nH]c(-c2ccncc2)n1)Nc1ccccn1	i	76.7	i	50.0	i	i
O=C(Nc1ccc(S(=O)(=O)N2CCc3ccccc32)cc1)c1ccco1	i	i	i	i	i	44
COc1cc(NS(=O)(=O)c2ccc(F)cc2)c(OC)cc1NC(C)=O	i	67	i	99	i	i
COc1cccc(-n2c(SC3CCOC3=O)nc3ccccc3c2=O)c1 (stereo not given)	i	nt	nt	nt	nt	i
COc1ccc(C(=O)CSc2nc3ccccc3n2CC(=O)NC(C)(C)C)cc1	i	72.0	i	i	i	i
O=C1CC(N2CCN(c3cccc(C(F)(F)F)c3)CC2)C(=O)N1c1ccc(F)cc1 (stereo not given)	i	i	i	i	i	i
Cc1ccc(CSc2nnc(-c3ccco3)n2N)cc1	i	i	i	i	i	i
CCCOP(=O)(c1ccc(N(C)C)cc1)C(O)c1ccncc1 (stereo not given)	i	i	i	i	i	i
O=C(CSc1nn(-c2ccccc2)c(=S)s1)Nn1cnnc1	i	98	i	64	i	35
O=C(Nc1ccc(-c2noc(CCc3ccccc3)n2)cc1)c1cccnc1	i	54.6	i	i	i	i
COC(=O)c1sccc1NC(=O)c1ccc(OC)cc1	i	i	i	i	i	31
CS(=O)(=O)N(CC(=O)O)c1ccc(Oc2ccccc2)cc1	i	i	i	i	i	36
[O-]/C(=C(\C(=S)Nc1cccc2ccccc12)[n+]1ccccc1)c1ccc2c(c1)OCCO2	i	i	i	i	i	i
CCOC(=O)c1ccc(NC(=O)CSc2nc(NC(=O)c3ccccc3)c3c(C)c(C)oc3n2)cc1	i	75.8	i	59.7	i	i
Cc1ccc(C(=O)NCCSc2ccc(Cl)cc2)cc1[N+](=O)[O-]	i	nt	nt	nt	nt	36
COc1cccc(C2(O)CCN(C(=O)Cc3cccnc3)CC2)c1	i	i	i	73	i	i
O=C(Nc1ccc(F)cc1)N1CCOCC1	i	i	i	i	i	i
SMILES	PostGolgi yeast	CYP2C9 inh	CYP2C19 act	CYP2C19 inh	CYP2C9 act	PostGolgi ctrl
CC(c1nnc(SCC(=O)N2CCc3ccccc32)n1-c1ccc(Cl)cc1)N(C)C (stereo not given)	i	i	i	61	i	i
O=C(CN(C1CC1)S(=O)(=O)c1ccc(S(=O)(=O)NC2CCCCC2)cc1)Nc1ccccc1	i	96	i	97	i	i
COc1ccc(NC(=O)COC(=O)c2cc(OC)c(OC)cc2NC(=O)c2ccco2)cc1OC	i	i	i	i	i	i
CCCc1cc(=O)[nH]c(SCC(=O)N2CCC(C(=O)OCC)CC2)n1	i	i	i	i	i	i
CCOC(=O)c1c(NC(=O)CSc2nnc(-c3cccnc3)o2)sc(C)c1C	i	nt	nt	nt	nt	i
O=S(=O)(NCc1cc(-c2ccc(Cl)cc2)no1)c1ccc(Cl)cc1	i	i	i	i	i	i
CCOC(=O)c1oc2cc(O)ccc2c(=O)c1-c1ccccc1OC	i	i	i	i	i	i
CC(C(=O)OCC(=O)Nc1ccc(S(=O)(=O)N2CCCCC2)cc1)N1C(=O)c2ccccc2C1=O (stereo not given)	i	92	i	i	i	i
CC1CCN(S(=O)(=O)c2ccc(Br)s2)CC1	i	i	i	95	i	i
